Records with an inconclusive call do not appear. Entries that show only a call come without a potency. A number with no mark means an inactive call. Active and inactive are the calls of the source. The call rests on the fitted dose curve; in most records, active means well fitted inhibition curve with a large enough effect in the repeat runs; inconclusive means weak or mixed curves; inactive means no such curve, though single readings can be large or run the other way.
target: Cytochrome P450 2C9 (Homo sapiens) (UniProt P11712); test: Cytochrome P450 Family 2 Subfamily C Member 9 (CYP2C9) small molecule antagonists: luciferase reporter qHTS assay (AID 1671198); conditions: P450-Glo CYP2C9 enzyme assay, luciferin luminescence; series mostly up to 115 µM
Sequence (P11712 whole entry, looked up): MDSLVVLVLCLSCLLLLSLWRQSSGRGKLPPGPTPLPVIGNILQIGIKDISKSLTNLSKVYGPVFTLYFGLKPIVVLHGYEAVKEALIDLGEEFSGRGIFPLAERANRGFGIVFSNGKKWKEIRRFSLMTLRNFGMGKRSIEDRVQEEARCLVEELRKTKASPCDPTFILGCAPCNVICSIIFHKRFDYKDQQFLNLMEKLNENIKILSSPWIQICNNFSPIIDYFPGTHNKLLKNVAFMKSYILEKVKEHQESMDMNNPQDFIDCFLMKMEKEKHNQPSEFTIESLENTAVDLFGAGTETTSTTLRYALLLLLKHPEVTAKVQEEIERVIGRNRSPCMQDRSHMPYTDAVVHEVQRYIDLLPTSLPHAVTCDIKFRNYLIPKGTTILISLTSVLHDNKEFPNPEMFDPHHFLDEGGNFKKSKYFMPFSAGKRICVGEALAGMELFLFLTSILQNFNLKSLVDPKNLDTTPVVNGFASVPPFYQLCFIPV
In short: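 Enzyme-substrate mix preincubated with compound 10 min at room temperature; reaction started with NADPH regeneration solution, 1 h 37C. Luminescent luciferin product read after 20 min detection reagent.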
Further: nearly all actives have a fitted effect of over 50% in size.
Potency means the concentration at half of the fitted maximal effect.

Compound	Potency	activity change, negative = inhibition
[O-][n+]1ccc(Cl)cc1	inactive	
O=C(O)c1ccc2c(c1)nc(C(=O)NC1CCN(C3CC3)CC1)n2Cc1cc(-c2ccc(Cl)s2)on1		-6.17% [at 23.6 µM]
CCCC(=O)OCc1ccccc1	inactive	
O=C(O)c1ccccc1[N+](=O)[O-]	inactive	
O=c1c2ccccc2oc2ccccc12	39.9 µM (active)	
CCOc1ccc2c(c1)C(C)CC(C)(C)N2 (stereo not drawn)	14.2 µM (active)	
NC(=O)c1ccccc1	inactive	
CC(C(=O)O)c1ccc2c(c1)Cc1cccnc1O2 (stereo not drawn)	inactive	
Clc1cc(Cl)c2c(c1)N=C1CCCCCN1C2	inactive	
CCCC1CCCC(=O)O1 (stereo not drawn)	39.9 µM (active)	
CCCCCCCCCCCCSCCOCCO	24.5 µM (active)	
CCCCCCOC(=O)c1ccccc1	inactive	
C/C(=C\C(C)CC(C)CC(C)C)C1CC(=O)OC1=O (stereo not drawn)	56.4 µM (active)	
CCOc1ccccc1O	inactive	
FC1(F)C(F)(F)C(F)(F)C2(F)C(F)(C1(F)F)C(F)(F)C(F)(F)C1(F)C(F)(F)C(F)(F)C(F)(F)C(F)(F)C12F (stereo not drawn)	inactive	
CCCCCCCCS	inactive	
CCCCOC(=O)CC#N	7.44 µM (active)	
O=C1C=CCCC1	inactive	
O=C1OC(=O)C2CC=CCC12 (stereo not drawn)	inactive	
COC=O		-23.5% [at 10.5 µM]

Compound	Potency	activity change, negative = inhibition
CC(CCl)OC(C)CCl (stereo not drawn)	inactive	
Nc1ccc(-c2ccc(F)cc2)cc1	14.2 µM (active)	
SCCOCCOCCS	35.6 µM (active)	
CCCC1CCOC(C)S1 (stereo not drawn)	inactive	
CCCC(=O)OCCC(C)C	inactive	
CC(C(=O)O)c1ccc(/C=C2\CCCCC2=O)cc1 (stereo not drawn)	inactive	
O=C(O)c1c2ccccc2cc2ccccc12	31.6 µM (active)	
COc1cc(C)c(Cc2cnc(N)nc2N)cc1OC	inactive	
CC(C)(C)N	inactive	
O=C(O)c1ccc(O)c(O)c1	35.5 µM (active)	
O=C(Cl)c1cc(Cl)cc(Cl)c1	inactive	
C1=COCCC1	inactive	
CCCCCCCCCCCCCCCCN	inactive	
CCCCCCCCCCCCCCCCCCCl		-2.7% [at 10.5 µM]
CC1(C)CC(=O)CC(C)(C)N1	inactive	
C[Si](C)(C)O[Si](C)(C)O[Si](C)(C)C	inactive	
O=[N+]([O-])c1cccc(I)c1	inactive	
O=C(Nc1ccc2c(c1)Cc1ccccc1-2)C(F)(F)F	5.03 µM (active)	
Cc1c(-c2cccnc2)c2ccccc2n1CCCCC(=O)O	31.7 µM (active)	

target: Cytochrome P450 1A2 (Homo sapiens) (UniProt P05177); test: Cytochrome P450 Family 1 Subfamily A Member 2 (CYP1A2) small molecule antagonists: luciferase reporter qHTS assay (AID 1671199); conditions: P450-Glo CYP1A2 enzyme, luciferin luminescence, 1 h; series mostly up to 115 µM
Sequence (P05177 whole entry, looked up): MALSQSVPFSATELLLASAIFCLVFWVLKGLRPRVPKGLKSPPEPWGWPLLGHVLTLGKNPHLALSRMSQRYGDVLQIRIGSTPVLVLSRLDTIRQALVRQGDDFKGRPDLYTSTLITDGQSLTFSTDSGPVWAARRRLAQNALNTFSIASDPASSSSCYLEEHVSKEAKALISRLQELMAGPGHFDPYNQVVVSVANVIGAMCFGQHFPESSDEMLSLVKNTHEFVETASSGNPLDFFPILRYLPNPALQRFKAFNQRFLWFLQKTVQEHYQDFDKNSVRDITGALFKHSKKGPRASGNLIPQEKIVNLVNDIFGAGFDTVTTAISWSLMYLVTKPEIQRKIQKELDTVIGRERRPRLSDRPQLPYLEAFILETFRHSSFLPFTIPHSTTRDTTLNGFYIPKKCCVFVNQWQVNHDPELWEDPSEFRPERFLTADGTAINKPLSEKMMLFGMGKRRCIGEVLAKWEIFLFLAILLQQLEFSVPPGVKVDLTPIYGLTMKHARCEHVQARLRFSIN
In short: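 Quantitative high-throughput format using the P450-Glo CYP1A2 system. Reaction initiated by NADPH regeneration solution, 1 h at room temperature, then stopped with detection reagent; luminescence measured 20 min later.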

Compound	Potency	activity change, negative = inhibition
[O-][n+]1ccc(Cl)cc1	inactive	
O=C(O)c1ccc2c(c1)nc(C(=O)NC1CCN(C3CC3)CC1)n2Cc1cc(-c2ccc(Cl)s2)on1		0.996% [at 23.6 µM]
CCCC(=O)OCc1ccccc1	inactive	
O=C(O)c1ccccc1[N+](=O)[O-]	inactive	
O=c1c2ccccc2oc2ccccc12	0.564 µM (active)	
CCOc1ccc2c(c1)C(C)CC(C)(C)N2 (stereo not drawn)	35.6 µM (active)	
NC(=O)c1ccccc1	inactive	
CC(C(=O)O)c1ccc2c(c1)Cc1cccnc1O2 (stereo not drawn)	inactive	
Clc1cc(Cl)c2c(c1)N=C1CCCCCN1C2	5.49 µM (active)	
CCCC1CCCC(=O)O1 (stereo not drawn)	inactive	
CCCCCCCCCCCCSCCOCCO	15.5 µM (active)	
CCCCCCOC(=O)c1ccccc1	20 µM (active)	
C/C(=C\C(C)CC(C)CC(C)C)C1CC(=O)OC1=O (stereo not drawn)	inactive	
CCOc1ccccc1O	inactive	
FC1(F)C(F)(F)C(F)(F)C2(F)C(F)(C1(F)F)C(F)(F)C(F)(F)C1(F)C(F)(F)C(F)(F)C(F)(F)C(F)(F)C12F (stereo not drawn)	inactive	
CCCCCCCCS	inactive	
CCCCOC(=O)CC#N	7.44 µM (active)	
O=C1C=CCCC1	inactive	
O=C1OC(=O)C2CC=CCC12 (stereo not drawn)	inactive	
COC=O		-7.2% [at 10.5 µM]

Compound	Potency	activity change, negative = inhibition
CC(CCl)OC(C)CCl (stereo not drawn)	inactive	
Nc1ccc(-c2ccc(F)cc2)cc1	0.502 µM (active)	
SCCOCCOCCS	22.4 µM (active)	
CCCC1CCOC(C)S1 (stereo not drawn)	inactive	
CCCC(=O)OCCC(C)C	inactive	
CC(C(=O)O)c1ccc(/C=C2\CCCCC2=O)cc1 (stereo not drawn)	inactive	
O=C(O)c1c2ccccc2cc2ccccc12	10 µM (active)	
COc1cc(C)c(Cc2cnc(N)nc2N)cc1OC	inactive	
CC(C)(C)N	inactive	
O=C(O)c1ccc(O)c(O)c1	31.7 µM (active)	
O=C(Cl)c1cc(Cl)cc(Cl)c1	inactive	
C1=COCCC1	inactive	
CCCCCCCCCCCCCCCCN	inactive	
CCCCCCCCCCCCCCCCCCCl		-4.9% [at 10.5 µM]
CC1(C)CC(=O)CC(C)(C)N1	inactive	
C[Si](C)(C)O[Si](C)(C)O[Si](C)(C)C	inactive	
O=[N+]([O-])c1cccc(I)c1	31.6 µM (active)	
O=C(Nc1ccc2c(c1)Cc1ccccc1-2)C(F)(F)F	3.56 µM (active)	
Cc1c(-c2cccnc2)c2ccccc2n1CCCCC(=O)O	31.7 µM (active)	

— PubChem BioAssay (Tox21)
